Test results taken from the supplement of paper PMC10646978.
± gives the standard deviation.

Legend:
Conditions in all cases: modulator concentration 10 µM
[1] = test system: RAW-Dual (murine macrophage reporter line); experiment: NF-kB reporter (SEAP) activity fold change vs agonist alone; higher = enhanced NF-kB activity
Outline: (§1)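 RAW-Dual murine macrophage reporter cells were plated at 50 000 per well in 384-well plates, pin-transferred compound to 10 μM final, and pre-incubated for 1 hour at 37 °C before a PRR agonist was added and the cells incubated overnight. NF-κB activity was read from supernatant SEAP with QUANTI-Blue at 620 nm absorbance, and IRF activity from Lucia luciferase with QUANTI-Luc by luminescence. Each signal was expressed as fold change by dividing by the mean agonist-only control on the same plate. Two replicate plates were averaged, with errors obtained by propagation.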

[2] = test system: RAW-Dual (murine macrophage reporter line); experiment: IRF reporter (Lucia luciferase) activity fold change vs agonist alone; higher = enhanced IRF activity
Outline: as §1

[3] = test system: RAW-Dual (murine macrophage reporter line); experiment: viability score (confluency relative to resting cells, overnight) (fraction); higher = more viable, active = viable (0.7 or more)
Outline: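 Confluency was the readout: RAW-Dual macrophages were imaged with IncuCyte after an overnight exposure to compound at 10 μM final. IncuCyte software produced two masks over all imaged wells. The viability score expresses confluency against resting cells, and both masks had to exceed 70% of resting cells for a compound to meet the cutoff.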

[4] = agonist: CpG ODN 1826 0.5 ug/mL

Work on `NS(=O)(=O)c1cc(Cl)c(Cl)c(S(N)(=O)=O)c1` [Prestw-809] yielded an NF-kB reporter [1, 4] of 1.15 ± 0.13, an NF-kB reporter ([1]; agonist: LPS 0.1 ug/mL) of 1.02 ± 0.083 and an NF-kB reporter ([1]; agonist: MPLA […]) of 0.953 ± 0.046. The IRF reporter ([2]; agonist: 3'3'-cGAMP 10 ug/mL) was 0.916 ± 0.067, the IRF reporter ([2]; agonist: LPS 0.1 ug/mL) was 0.92 ± 0.093 and the IRF reporter ([2]; agonist: MPLA […]) was 0.911 ± 0.16. For the same compound, the viability score [3] was 1 (active).

`Cn1ncc(Cl)c1-c1cc(C(=O)N[C@H](CN)Cc2cccc(F)c2)sc1Cl` was tested, and the NF-kB reporter [1, 4] was 0.833 ± 0.2, the NF-kB reporter ([1]; agonist: LPS 0.1 ug/mL) was 1.54 ± 0.11 and the NF-kB reporter ([1]; agonist: MPLA […]) was 1.64 ± 0.17. For the same compound, the IRF reporter ([2]; agonist: 3'3'-cGAMP 10 ug/mL) was 0.69 ± 0.026, the IRF reporter ([2]; agonist: LPS 0.1 ug/mL) was 1.55 ± 0.21 and the IRF reporter ([2]; agonist: MPLA […]) was 1.79 ± 0.33. For the same compound, the viability score [3] was 0.647 (inactive).

With `CC(C)(O)CNC(=O)c1cccc([N+](=O)[O-])c1` the NF-kB reporter [1, 4] was 0.928 ± 0.074, the NF-kB reporter ([1]; agonist: LPS 0.1 ug/mL) was 0.96 ± 0.11 and the NF-kB reporter ([1]; agonist: MPLA […]) was 0.954 ± 0.058. The IRF reporter ([2]; agonist: 3'3'-cGAMP 10 ug/mL) was 0.811 ± 0.12, the IRF reporter ([2]; agonist: LPS 0.1 ug/mL) was 0.971 ± 0.15 and the IRF reporter ([2]; agonist: MPLA […]) was 0.979 ± 0.23. The viability score [3] was 0.995 (active).

`O=C(O)CCCCCN1C(=O)c2ccccc2C1=O` was tested, and the NF-kB reporter [1, 4] was 0.968 ± 0.089, the NF-kB reporter ([1]; agonist: LPS 0.1 ug/mL) was 0.988 ± 0.074 and the NF-kB reporter ([1]; agonist: MPLA […]) was 1.04 ± 0.099. The IRF reporter ([2]; agonist: 3'3'-cGAMP 10 ug/mL) was 1.03 ± 0.034, the IRF reporter ([2]; agonist: LPS 0.1 ug/mL) was 1.35 ± 0.19 and the IRF reporter ([2]; agonist: MPLA […]) was 1.5 ± 0.23. For the same compound, the viability score [3] was 1.03 (active).

In the case of `O=C(CN(CCc1ccccc1)S(=O)(=O)c1ccc(Cl)cc1)NCc1ccccn1`, the NF-kB reporter [1, 4] is reported as 0.824 ± 0.065, the NF-kB reporter ([1]; agonist: LPS 0.1 ug/mL) is reported as 0.95 ± 0.049 and the NF-kB reporter ([1]; agonist: MPLA […]) is reported as 0.987 ± 0.092. It also gave an IRF reporter ([2]; agonist: 3'3'-cGAMP 10 ug/mL) of 0.741 ± 0.035, an IRF reporter ([2]; agonist: LPS 0.1 ug/mL) of 1.45 ± 0.084 and an IRF reporter ([2]; agonist: MPLA […]) of 1.49 ± 0.16. The viability score [3] was 1.02 (active).

In the case of `COc1ccc(Cl)c(Nc2nc3ccccc3nc2NS(=O)(=O)c2cccc(NC(=O)C(C)(C)N)c2)c1`, the NF-kB reporter [1, 4] is reported as 0.841 ± 0.23, the NF-kB reporter ([1]; agonist: LPS 0.1 ug/mL) is reported as 1.05 ± 0.12 and the NF-kB reporter ([1]; agonist: MPLA […]) is reported as 1.11 ± 0.087. It also gave an IRF reporter ([2]; agonist: 3'3'-cGAMP 10 ug/mL) of 0.221 ± 0.013, an IRF reporter ([2]; agonist: LPS 0.1 ug/mL) of 1.21 ± 0.13 and an IRF reporter ([2]; agonist: MPLA […]) of 1.32 ± 0.3. For the same compound, the viability score [3] was 0.592 (inactive).

With `COc1ccc(OC2CCN(C(=O)C3CCOC3)C2)nn1` (stereo unspecified) the NF-kB reporter [1, 4] was 0.955 ± 0.12, the NF-kB reporter ([1]; agonist: LPS 0.1 ug/mL) was 1.04 ± 0.1 and the NF-kB reporter ([1]; agonist: MPLA […]) was 0.949 ± 0.11. The IRF reporter ([2]; agonist: 3'3'-cGAMP 10 ug/mL) was 1 ± 0.083, the IRF reporter ([2]; agonist: LPS 0.1 ug/mL) was 1.12 ± 0.072 and the IRF reporter ([2]; agonist: MPLA […]) was 1.23 ± 0.14. For the same compound, the viability score [3] was 0.999 (active).

`NC(=O)C1CCCc2c1[nH]c1ccc(Cl)cc21` (stereo unspecified) was tested, and the NF-kB reporter [1, 4] was 1.07 ± 0.15, the NF-kB reporter ([1]; agonist: LPS 0.1 ug/mL) was 1.1 ± 0.14 and the NF-kB reporter ([1]; agonist: MPLA […]) was 0.878 ± 0.05. For the same compound, the IRF reporter ([2]; agonist: 3'3'-cGAMP 10 ug/mL) was 0.959 ± 0.044, the IRF reporter ([2]; agonist: LPS 0.1 ug/mL) was 1.19 ± 0.25 and the IRF reporter ([2]; agonist: MPLA […]) was 1.24 ± 0.098. The viability score [3] was 0.959 (active).

`COc1cccc(N2C(=O)CN(Cc3ccccc3)C3CS(=O)(=O)CC32)c1` (stereo unspecified) was tested, and the NF-kB reporter [1, 4] was 1.43 ± 0.078, the NF-kB reporter ([1]; agonist: LPS 0.1 ug/mL) was 0.719 ± 0.057 and the NF-kB reporter ([1]; agonist: MPLA […]) was 1.49 ± 0.093. It also gave an IRF reporter ([2]; agonist: 3'3'-cGAMP 10 ug/mL) of 0.322 ± 0.034, an IRF reporter ([2]; agonist: LPS 0.1 ug/mL) of 0.237 ± 0.05 and an IRF reporter ([2]; agonist: MPLA […]) of 0.216 ± 0.075. The viability score [3] was 0.832 (active).

In the case of `COc1cc2c(cc1OC)C1C(=O)c3ccc4c(c3OC1CO2)CCC(C)(C)O4` (stereo unspecified), the NF-kB reporter [1, 4] is reported as 0.91 ± 0.073, the NF-kB reporter ([1]; agonist: LPS 0.1 ug/mL) is reported as 1.02 ± 0.075 and the NF-kB reporter ([1]; agonist: MPLA […]) is reported as 1.67 ± 0.16. For the same compound, the IRF reporter ([2]; agonist: 3'3'-cGAMP 10 ug/mL) was 0.824 ± 0.026, the IRF reporter ([2]; agonist: LPS 0.1 ug/mL) was 1.52 ± 0.24 and the IRF reporter ([2]; agonist: MPLA […]) was 1.75 ± 0.36. For the same compound, the viability score [3] was 1.02 (active).

In the case of `CNC(=O)[C@@H](NC(=O)[C@H](CC(C)C)[C@H](O)C(=O)NO)C(C)(C)C`, the NF-kB reporter [1, 4] is reported as 1.29 ± 0.097, the NF-kB reporter ([1]; agonist: LPS 0.1 ug/mL) is reported as 1.15 ± 0.13 and the NF-kB reporter ([1]; agonist: MPLA […]) is reported as 0.996 ± 0.021. It also gave an IRF reporter ([2]; agonist: 3'3'-cGAMP 10 ug/mL) of 0.868 ± 0.048, an IRF reporter ([2]; agonist: LPS 0.1 ug/mL) of 0.983 ± 0.11 and an IRF reporter ([2]; agonist: MPLA […]) of 1 ± 0.13. For the same compound, the viability score [3] was 1.01 (active).

`CC1CCc2cc(F)cc3c(=O)c(C(=O)O)cn1c23` (stereo unspecified) was tested, and the NF-kB reporter [1, 4] was 0.961 ± 0.13, the NF-kB reporter ([1]; agonist: LPS 0.1 ug/mL) was 1.01 ± 0.074 and the NF-kB reporter ([1]; agonist: MPLA […]) was 1.01 ± 0.066. For the same compound, the IRF reporter ([2]; agonist: 3'3'-cGAMP 10 ug/mL) was 0.955 ± 0.066, the IRF reporter ([2]; agonist: LPS 0.1 ug/mL) was 0.872 ± 0.031 and the IRF reporter ([2]; agonist: MPLA […]) was 0.86 ± 0.16. The viability score [3] was 0.999 (active).

Compound `Cc1cc(C)n(C2CC(=O)N(c3ccccc3)C2=O)n1` (stereo unspecified) has an NF-kB reporter [1, 4] of 1.04 ± 0.08, an NF-kB reporter ([1]; agonist: LPS 0.1 ug/mL) of 0.926 ± 0.1 and an NF-kB reporter ([1]; agonist: MPLA […]) of 1.21 ± 0.2. It also gave an IRF reporter ([2]; agonist: 3'3'-cGAMP 10 ug/mL) of 1.05 ± 0.04, an IRF reporter ([2]; agonist: LPS 0.1 ug/mL) of 1.31 ± 0.25 and an IRF reporter ([2]; agonist: MPLA […]) of 1.42 ± 0.21. The viability score [3] was 1.02 (active).
